In PubChem BioAssay (NCATS):
Inconclusive results are not listed. A call without a number means that no potency is given here. Activity calls are given as the source filed them. Calls follow the shape of the dose curve; as a rule, active = well fitted inhibition curve with a large enough effect; inconclusive = small, poorly fitted or top-dose-only effect; inactive = flat fitted curve, though single readings scatter. Peptide text beside a SMILES is read from it.

tested on: CP217; assay: qHTS profiling for inhibitors of Plasmodium falciparum proliferation (AID 504749); also: nearly all actives have a fitted effect of over 60% in size; settings: P. falciparum in erythrocytes, SYBR Green DNA, 72 h; series mostly up to 12.8 µM
Procedure, shortened: (§1)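 SYBR Green fluorescence (ex 485 nm, em 535 nm) reports parasite DNA after 72 h compound exposure of infected red cells at 0.3% parasitemia, 2.5% hematocrit; signal normalized to 0.29 uM artemisinin and vehicle wells.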
Potency is read from the fitted curve at half-maximal effect.

SMILES | Potency
C[C@]12C=CC(=O)C=C1CCC1C2C(O)C[C@]2(C)C1CC[C@]2(O)C(=O)CO (some centres not stated) | inactive
CC1(C)S[C@H]2C(NC(=O)[C@@H](N)c3ccc(O)cc3)C(=O)N2[C@@H]1C(=O)O (some centres not stated) | inactive
CC(C)=CCC[C@](C)(O)C1CC=C(C)CC1 (some centres not stated) | inactive
CO[C@]12C(COC(N)=O)C3=C(C(=O)C(C)=C(N)C3=O)N1CC1NC12 (some centres not stated) | 1780 nM (active)
C[C@]1(c2ccccc2)OC(C(=O)O)=CC1=O | inactive
CC(=O)N[C@H](CC(C)C)C(=O)O | inactive
COc1ccc2cc(C(C)CO)ccc2c1 (configuration not stated) | inactive
COC1C=CO[C@@]2(C)Oc3c(C)c(O)c4c(O)c(c(C=NN5CCN(C)CC5)c(O)c4c3C2=O)NC(=O)/C(C)=C\C=CC(C)C(O)[C@@H](C)C(O)C(C)[C@H](OC(C)=O)C1C (some centres not stated) | 5010 nM (active)
CC1CCC(C(C)C)C(=O)C1 (configuration not stated) | inactive
CNC1CC(N)[C@H](O)[C@@H](O[C@@H]2OC(CO)C3OC4(OC(C(N)CO)C(O)C(O)C4O)O[C@@H]3[C@H]2O)C1O (some centres not stated) | inactive
CCCC(=O)O[C@]1(C(=O)CO)CCC2[C@@H]3CCC4=CC(=O)CC[C@]4(C)C3C(O)C[C@]21C (some centres not stated) | inactive
CC(=O)[C@]1(O)CCC2C3C=C(Cl)C4=CC(=O)C5CC5[C@@]4(C)C3CC[C@]21C (some centres not stated) | inactive
CC(=O)N[C@@H]1C(O)OC(CO)C(O)C1O (some centres not stated) | inactive
C/C1=C2N=C(/C=C3N=C(/C(C)=C4\[N-]C(C)(C5N=C1C(C)(CCC(=O)NCC(C)OP(=O)([O-])O[C@H]1C(O)C(n6cnc7cc(C)c(C)cc76)O[C@@H]1CO)C5CC(N)=O)C(C)(CC(N)=O)C4CCC(N)=O)C(C)(CC(N)=O)C\3CCC(N)=O)C(C)(C)C/2CCC(N)=O.[CH2-]C1OC(n2cnc3c(N)ncnc32)C(O)C1O.[Co] (some centres not stated) | inactive
O=C1OC(CO)C(O)C(O)C1O (configuration not stated) | inactive
CNC1C(OC2C(O[C@@H]3C(O)C(O)[C@@H](N=C(N)N)C(O)C3N=C(N)N)OC(C)[C@@]2(O)CO)OC(CO)C(O)C1O (some centres not stated) | inactive
COc1cc(C2c3cc4c(cc3C(O[C@@H]3OC5COC(c6cccs6)OC5C(O)C3O)C3COC(=O)C23)OCO4)cc(OC)c1O (some centres not stated) | 2000 nM (active)
Nc1nc2ncc(CNc3ccc(C(=O)NC(CCC(=O)O)C(=O)O)cc3)nc2c(=O)[nH]1 (configuration not stated) | inactive

tested on: CP237; assay: as above; settings: P. falciparum in erythrocytes, SYBR Green DNA, 72 h; series mostly up to 12.8 µM
Procedure, shortened: as §1

SMILES | Potency
CN(C)CCCOC1C(C(O)CO)OC2OC(C)(C)O[C@@H]21 (some centres not stated) | inactive
CCC(C)C(=O)OC1CCC=C2C=CC(C)C(CCC3CC(O)CC(=O)O3)[C@@H]21 (some centres not stated) | inactive
CC(=O)OC1CCC2C3CCc4cc(O)ccc4C3CCC12C (configuration not stated) | inactive
CC[C@@]12CCCN3CCc4c(n(c5ccccc45)[C@](O)(C(=O)OC)C1)C32 (some centres not stated) | inactive
NC(C(=O)O)[C@@H]1CC(Cl)=NO1 (some centres not stated) | 1260 nM (active)
CN1CC(=O)N=C1N | inactive
OCC1OC([S-])[C@H](O)C(O)C1O.[Au+] (some centres not stated) | inactive
CC(C)C1CCC(C(=O)NC(Cc2ccccc2)C(=O)O)CC1 (configuration not stated) | inactive
CCC(CCC(C)C1CCC2C3CC=C4CC(O)CC[C@@]4(C)C3CC[C@@]12C)C(C)C (some centres not stated) | inactive
C[C@]12CCC(=O)C=C1CCC1C2C(=O)C[C@]2(C)C1CC[C@]2(O)C(=O)CO (some centres not stated) | inactive
OCC1O[C@H](OC2C(CO)O[C@@](O)(CO)C2O)C(O)C(O)C1O (some centres not stated) | inactive
CC1(C)OC2CO[C@]3(COS(N)(=O)=O)OC(C)(C)OC3C2O1 (some centres not stated) | inactive
CC1(C)OC2CC(=O)OC[C@@]23C1CC(=O)[C@]1(C)C3CC[C@@]2(C)C(c3ccoc3)OC(=O)C3O[C@@]321 (some centres not stated) | inactive
CCOC(=O)C1=CC(OC(CC)CC)C(NC(C)=O)C(N)C1 (configuration not stated) | inactive
COC1C=CO[C@@]2(C)Oc3c(C)c(O)c4c(O)c(c5c(nc6cc(C)ccn65)c4c3C2=O)NC(=O)/C(C)=C\C=CC(C)C(O)[C@@H](C)C(O)C(C)[C@@H](OC(C)=O)C1C (some centres not stated) | 8910 nM (active)
COC(=O)C(Cc1ccccc1)NC(=O)C(N)CC(=O)O (stereo not drawn) (H-Asp-Phe-OMe; configuration not given here) | inactive
C[C@]12C=CC(=O)C=C1CCC1C2C(O)C[C@]2(C)C1CC[C@]2(O)C(=O)CO (some centres not stated) | inactive

SMILES | Potency
CC1(C)S[C@H]2C(NC(=O)[C@@H](N)c3ccc(O)cc3)C(=O)N2[C@@H]1C(=O)O (some centres not stated) | inactive
CC(C)=CCC[C@](C)(O)C1CC=C(C)CC1 (some centres not stated) | inactive
CO[C@]12C(COC(N)=O)C3=C(C(=O)C(C)=C(N)C3=O)N1CC1NC12 (some centres not stated) | inactive
C[C@]1(c2ccccc2)OC(C(=O)O)=CC1=O | inactive
CC(=O)N[C@H](CC(C)C)C(=O)O | inactive
COc1ccc2cc(C(C)CO)ccc2c1 (configuration not stated) | inactive
COC1C=CO[C@@]2(C)Oc3c(C)c(O)c4c(O)c(c(C=NN5CCN(C)CC5)c(O)c4c3C2=O)NC(=O)/C(C)=C\C=CC(C)C(O)[C@@H](C)C(O)C(C)[C@H](OC(C)=O)C1C (some centres not stated) | 355 nM (active)
CC1CCC(C(C)C)C(=O)C1 (configuration not stated) | inactive
CNC1CC(N)[C@H](O)[C@@H](O[C@@H]2OC(CO)C3OC4(OC(C(N)CO)C(O)C(O)C4O)O[C@@H]3[C@H]2O)C1O (some centres not stated) | inactive
CCCC(=O)O[C@]1(C(=O)CO)CCC2[C@@H]3CCC4=CC(=O)CC[C@]4(C)C3C(O)C[C@]21C (some centres not stated) | inactive
CC(=O)[C@]1(O)CCC2C3C=C(Cl)C4=CC(=O)C5CC5[C@@]4(C)C3CC[C@]21C (some centres not stated) | inactive
CC(=O)N[C@@H]1C(O)OC(CO)C(O)C1O (some centres not stated) | inactive
C/C1=C2N=C(/C=C3N=C(/C(C)=C4\[N-]C(C)(C5N=C1C(C)(CCC(=O)NCC(C)OP(=O)([O-])O[C@H]1C(O)C(n6cnc7cc(C)c(C)cc76)O[C@@H]1CO)C5CC(N)=O)C(C)(CC(N)=O)C4CCC(N)=O)C(C)(CC(N)=O)C\3CCC(N)=O)C(C)(C)C/2CCC(N)=O.[CH2-]C1OC(n2cnc3c(N)ncnc32)C(O)C1O.[Co] (some centres not stated) | inactive
O=C1OC(CO)C(O)C(O)C1O (configuration not stated) | inactive
CNC1C(OC2C(O[C@@H]3C(O)C(O)[C@@H](N=C(N)N)C(O)C3N=C(N)N)OC(C)[C@@]2(O)CO)OC(CO)C(O)C1O (some centres not stated) | inactive
COc1cc(C2c3cc4c(cc3C(O[C@@H]3OC5COC(c6cccs6)OC5C(O)C3O)C3COC(=O)C23)OCO4)cc(OC)c1O (some centres not stated) | 2240 nM (active)
Nc1nc2ncc(CNc3ccc(C(=O)NC(CCC(=O)O)C(=O)O)cc3)nc2c(=O)[nH]1 (configuration not stated) | inactive
